# Among all 310,000 compounds or so, about 14,000 (4.5%) showed an effect of 50% or more. Effects have a minus sign here. The full list was thinned out, with strong results kept by preference.
# Target: human ether-à-go-go-related gene (hERG) potassium channel (human, UniProt Q12809)
# Test: primary screen, population patch clamp on CHO cells stably expressing hERG; higher = less effect of the substance
# 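Further: peak tail current of the secondary pulse compared with the same well before compound.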
# Chain of human ether-à-go-go-related gene (hERG) potassium channel (Q12809 whole entry, looked up): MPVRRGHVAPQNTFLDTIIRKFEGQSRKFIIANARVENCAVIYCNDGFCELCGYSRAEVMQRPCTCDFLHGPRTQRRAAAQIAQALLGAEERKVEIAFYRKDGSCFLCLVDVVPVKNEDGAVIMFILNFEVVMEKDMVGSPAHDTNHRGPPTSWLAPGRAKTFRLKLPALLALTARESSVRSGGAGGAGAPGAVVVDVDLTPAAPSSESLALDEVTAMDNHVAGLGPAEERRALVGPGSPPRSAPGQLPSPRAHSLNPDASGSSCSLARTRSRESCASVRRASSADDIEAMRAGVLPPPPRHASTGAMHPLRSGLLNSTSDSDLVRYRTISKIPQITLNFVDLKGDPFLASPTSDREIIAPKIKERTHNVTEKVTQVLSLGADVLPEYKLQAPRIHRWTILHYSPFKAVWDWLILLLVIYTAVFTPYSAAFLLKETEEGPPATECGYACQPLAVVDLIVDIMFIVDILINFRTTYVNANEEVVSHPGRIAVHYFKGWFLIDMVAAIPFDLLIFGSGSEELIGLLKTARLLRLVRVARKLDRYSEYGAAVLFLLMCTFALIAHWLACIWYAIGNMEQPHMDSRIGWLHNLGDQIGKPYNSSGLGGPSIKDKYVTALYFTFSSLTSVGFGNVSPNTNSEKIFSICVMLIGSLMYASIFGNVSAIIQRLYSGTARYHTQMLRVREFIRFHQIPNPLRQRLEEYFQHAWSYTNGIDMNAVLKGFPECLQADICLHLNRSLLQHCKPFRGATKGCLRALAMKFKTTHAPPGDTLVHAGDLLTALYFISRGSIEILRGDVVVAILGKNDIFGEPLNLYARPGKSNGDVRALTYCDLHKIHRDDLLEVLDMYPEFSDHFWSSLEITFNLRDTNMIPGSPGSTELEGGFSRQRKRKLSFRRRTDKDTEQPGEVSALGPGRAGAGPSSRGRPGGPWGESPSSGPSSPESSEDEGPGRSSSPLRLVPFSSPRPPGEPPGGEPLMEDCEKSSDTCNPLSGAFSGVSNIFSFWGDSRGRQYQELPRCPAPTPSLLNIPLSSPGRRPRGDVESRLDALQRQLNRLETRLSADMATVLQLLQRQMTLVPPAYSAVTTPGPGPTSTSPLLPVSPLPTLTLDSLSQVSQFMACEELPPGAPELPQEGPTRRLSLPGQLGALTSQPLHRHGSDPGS
row,Structure (SMILES),"hERG current change (%, negative = inhibition) at 10uM"
1,Cc1ccc(/C=C/C(=O)OCC(=O)NC(=O)NCc2ccco2)cc1,18.7%
2,CCN(CC)CCCN(C(=O)c1ccc(F)cc1)c1nc(-c2ccc(OC)cc2)cs1,-75.1%
3,CC(C)(C)C(=O)CSc1nnc(-c2cccs2)n1CC1CCCO1 (stereo not drawn),-12.4%
4,COc1ccc(C[C@H]2CN3C(=NC[C@@H]3C(C)C)N2CCNC(=O)c2ccc(C)c(Br)c2)cc1,-79%
5,Cc1ccc(C(=O)N/C(=C\c2cccnc2)C(=O)N2CCCC2)cc1,-1.72%
6,CCCc1cc(=O)oc2cc(C)cc(OCC(=O)Nc3ccccn3)c12,13.2%
7,CCOc1ccc(S(=O)(=O)Nc2cccc(C(=O)N(C)Cc3cccc(OC)c3OC)c2)cc1,-11.6%
8,COc1cc2oc(=O)cc(C)c2c(OC)c1OC,17.9%
9,O=C(NCc1ccc2c(c1)OCO2)C1CC(=O)N(c2ccc(F)cc2)C1 (stereo not drawn),-29.9%
10,O=C1C2CCCN2C(=O)N1CCCCN1CCN(CCO)CC1 (stereo not drawn),-14.9%
11,Cc1ccn2cc(CCNS(=O)(=O)c3ccc4ccccc4c3)nc2c1,-39.6%
12,Cc1cc(O)cc(=O)n1Cc1ccccc1,12%
13,CSc1ccccc1NC(=O)CN1CCN(Cc2ccccc2)CC1,-66.3%
14,CC(=O)Nc1ccc(S(=O)(=O)N2CCN(c3nc(NC4CCCC4)c4ccccc4n3)CC2)cc1,-75.8%
15,Cc1noc(C)c1C(=O)N1CCCC(C(=O)c2cccc(C(F)(F)F)c2)C1 (stereo not drawn),-22.6%
16,CCOC(=O)Cn1c(=O)n(Cc2ccco2)c(=O)c2ccc(C(=O)NC3CCCC3)cc21,-18.9%
17,CNC(=S)NCC(O)c1ccc([N+](=O)[O-])cc1 (stereo not drawn),5.5%
18,CCN1C(=O)/C(=C/C=C2/SCCN2C)SC1=S,4.78%
19,Cc1c(NC(=O)CSCc2ccccc2)cccc1C(=O)O,18%
20,Cc1occc1C(=O)Nc1ccc2c(c1)OCO2,-7.71%
21,Nc1ccc(C(=O)Nc2ccccc2C(=O)O)cc1,10.2%
22,Cc1cccc(C)c1NC(=O)CN(C)CC(=O)Nc1ccccc1Oc1ccccc1,11.3%
23,COc1ccc(OC)c(CCNC(=O)C2CCN(c3ncnc4c3nc3n4CCCCC3)CC2)c1,-0.169%

row,Structure (SMILES),"hERG current change (%, negative = inhibition) at 10uM"
1,COc1ccc(CCN(C)Cc2ccc(F)cc2F)cc1OC,-0.788%
2,O=C(CCCc1ccccc1)N1CCN(C2CCCCC2)CC1,-70.8%
3,O=C(O)c1ccccc1C(=O)Nc1ccc(S(=O)(=O)N2CCCC2)cc1,22.3%
4,CN1CCN(c2ncnc3nc[nH]c23)CC1,18.5%
5,O=C(O)CCCC(=O)Nc1nc2n(n1)C(c1ccc(F)cc1)CC(c1ccc(Cl)cc1)N2 (stereo not drawn),-0.46%
6,CC(NC(=O)COC(=O)c1ccc(N(C)C)cc1)c1ccccc1 (stereo not drawn),3.44%
7,CCCCN(CCCC)CCNC(=O)c1cn(CC)c2ccc(S(=O)(=O)N3CCCC3)cc2c1=O,-65.7%
8,Cc1ccc(S(=O)(=O)N(C)C)cc1NC(=O)COC(=O)CCC(=O)c1cccs1,-21.8%
9,Cc1cc(-c2cc(C(=O)NC3CCCC3)on2)nc(NC2CCCC2)n1,4.57%
10,COCCNC(=O)Cn1cc2c(n1)CCC(C)C2 (stereo not drawn),21.2%
11,c1ccc(CCCCNCC2COc3ccccc3O2)cc1 (stereo not drawn),-28.5%
12,CCn1c(=O)c(C(=O)NCCCO)c(O)c2ccccc21,10.1%
13,O=C(O)c1cccc(S(=O)(=O)Nc2ccc3c(c2)OCO3)c1,23.4%
14,CC(C)Sc1nc(N2CCOCC2)c2c(c1C#N)CC(C)(C)SC2,5.69%
15,O=C(COC(=O)c1ccccc1[N+](=O)[O-])NNC(=O)c1cccs1,-15.7%
16,CN1c2ccccc2Oc2nnc(N3CCN(Cc4ccccc4)CC3)cc21,-78%
17,COc1ccccc1CC(=O)Nc1cccc(F)c1,12.2%
18,O=C(O)c1ccc(Br)c(S(=O)(=O)N2CCCC2)c1,9.91%
19,COc1ccc2occ(C(=O)c3ccc(N)cc3)c2c1,2.02%
20,CCOC(=O)c1cc(-c2ccccc2)n(CCC(=O)NC(C)CC)c1C (stereo not drawn),-12.5%
21,O=C(O)c1ccccc1NC(c1ccccc1)c1ccc(Cl)cc1 (stereo not drawn),19.8%
22,O=C(CSc1nnc(-c2ccccc2F)n1C1CC1)NC(=O)c1cccc([N+](=O)[O-])c1,-52.8%

# From PMC4336329 (PLoS ONE, 2015)
